# Experimental data reported in ChEMBL document CHEMBL5606458, “ASAP - ZIKV NS2B-NS3 protease fluorescence single point” (2024).
# Hit rate of the full screen: of about 2,700 compounds, about 160 (5.9%) showed an effect of 50% or more. This is one part of a sample in which strong results are shown more often than they occur.
# Biological target: Nonstructural protein 3 (Zika virus) (UniProt A0A024AXB9)
# [1] = PRVABC59, Concentration 50.0 uM, Number of replicates 1.0
# [2] = PRVABC59, Concentration 15.0 uM, Number of replicates 1.0
# Chain of Nonstructural protein 3 (Zika virus) (A0A024AXB9 as listed by the source): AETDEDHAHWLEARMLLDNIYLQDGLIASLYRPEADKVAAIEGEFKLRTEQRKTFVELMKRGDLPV
smiles,measurement,setting,value
Cc1cc(CO)c2cccc(Cc3ccccc3C(=O)N3CCO[C@@H](CN)C3)c2n1,inhibition,"PRVABC59, Concentration 99.9 uM, Number of replicates 2.0, Standard deviation 2.9992587541792743 %",-6.8%
O=Cc1ccc(N2CCC(C(=O)Nc3cc(Cl)c(F)cc3F)CC2)cc1,inhibition,[1],26.1%
COc1ccccc1N1CCN(C(=O)c2cc(Cl)ccc2NS(=O)(=O)c2ccc(Oc3ccccc3Cl)cc2)CC1,inhibition,[2],8.47%
O=Cc1ccc(N2CCC(C(=O)Nc3ncc(F)cc3Br)CC2)cc1,inhibition,[1],19.1%
C[C@@H](NC(=O)OCc1ccccc1)C(=O)Nc1cccc(CN)c1,inhibition,"PRVABC59, Concentration 49.5 uM, Number of replicates 2.0, Standard deviation 0.22300909071478295 %",-5.65%
same,inhibition,"PRVABC59, Concentration 99.01 uM, Number of replicates 2.0, Standard deviation 0.06482809074333463 %",-3.85%
same,inhibition,"PRVABC59, Concentration 198.0 uM, Number of replicates 2.0, Standard deviation 0.9413049329503056 %",-1.69%
CCOc1ccc(CNC(=O)c2cc(Cl)ccc2NS(=O)(=O)c2ccc(Oc3ccccc3Cl)cc2)cc1,inhibition,[2],30.8%
Cc1cc(CO)c2cccc(Cc3cccc(C(=O)N4CC[C@@H](CO)C4)c3)c2n1,inhibition,"PRVABC59, Concentration 49.95 uM, Number of replicates 2.0, Standard deviation 1.594011680945781 %",-6.14%
same,inhibition,"PRVABC59, Concentration 99.9 uM, Number of replicates 2.0, Standard deviation 1.5520642713220405 %",3.44%
Cc1cc(CO)c2cccc(Cc3cccc(C(=O)N4CCC(C(=O)O)CC4)c3)c2n1,inhibition,"PRVABC59, Concentration 49.95 uM, Number of replicates 2.0, Standard deviation 0.6921367263576601 %",-3.78%
same,inhibition,"PRVABC59, Concentration 99.9 uM, Number of replicates 2.0, Standard deviation 0.04719115192807187 %",-2.12%
Cc1cc(CO)c2cccc(Cc3cccc(C(=O)N4CCC(CN)CC4)c3)c2n1,inhibition,"PRVABC59, Concentration 49.95 uM, Number of replicates 2.0, Standard deviation 0.3303341859864401 %",94.6%
same,inhibition,"PRVABC59, Concentration 99.9 uM, Number of replicates 2.0, Standard deviation 0.3198467013777773 %",90.9%
Cc1cc(CO)c2cccc(Cc3ccccc3C(=O)N3CC[C@@H](O)C3)c2n1,inhibition,"PRVABC59, Concentration 49.95 uM, Number of replicates 2.0, Standard deviation 0.18876460771228748 %",-8.95%
same,inhibition,"PRVABC59, Concentration 99.9 uM, Number of replicates 2.0, Standard deviation 1.2164824655212059 %",-7.58%
Cc1cc(CO)c2cccc(Cc3ccccc3C(=O)N3CCC(CN)CC3)c2n1,inhibition,"PRVABC59, Concentration 49.95 uM, Number of replicates 2.0, Standard deviation 5.668177927575499 %",56.2%
same,inhibition,"PRVABC59, Concentration 99.9 uM, Number of replicates 2.0, Standard deviation 1.410491152712613 %",37.7%
Cc1cc(CO)c2cccc(Cc3ccccc3C(=O)N3CCC(C(=O)O)CC3)c2n1,inhibition,"PRVABC59, Concentration 49.95 uM, Number of replicates 2.0, Standard deviation 1.0591789629357544 %",-4.89%
same,inhibition,"PRVABC59, Concentration 99.9 uM, Number of replicates 2.0, Standard deviation 2.3071221964090083 %",-5.26%
O=C(N[C@H]1CC(=O)N(Cc2ccccc2)C1)c1cc(Cl)ccc1NS(=O)(=O)c1ccc(Oc2ccccc2Cl)cc1,inhibition,[2],22%
Cc1cc(CO)c2cccc(Cc3cccc(C(=O)NCc4c(C)noc4C)c3)c2n1,inhibition,"PRVABC59, Concentration 49.95 uM, Number of replicates 2.0, Standard deviation 0.6344586798768046 %",-2.24%
same,inhibition,"PRVABC59, Concentration 99.9 uM, Number of replicates 2.0, Standard deviation 0.2674164432987103 %",1.65%
O=C(c1cc(Cl)ccc1NS(=O)(=O)c1ccc(Oc2ccccc2Cl)cc1)N1CCN(C(=O)[C@H]2COc3ccccc3O2)CC1,inhibition,[2],19.2%
Cn1cc(NC(=O)c2ccccc2C(F)(F)F)c(-c2ccccc2CO)n1,inhibition,"PRVABC59, Concentration 49.5 uM, Number of replicates 2.0, Standard deviation 1.1938974234704913 %",-0.442%
same,inhibition,"PRVABC59, Concentration 99.01 uM, Number of replicates 2.0, Standard deviation 1.523480341882225 %",1.31%
same,inhibition,"PRVABC59, Concentration 198.0 uM, Number of replicates 2.0, Standard deviation 2.1372444344514228 %",2.85%
Cc1cc(Cl)c2cccc(N)c2n1,inhibition,"PRVABC59, Concentration 49.95 uM, Number of replicates 2.0, Standard deviation 7.781875381379218 %",5.79%
same,inhibition,"PRVABC59, Concentration 99.9 uM, Number of replicates 2.0, Standard deviation 5.7320152302040395 %",14.4%
Cc1cc(N)c2c(Cl)ccc(Cl)c2n1,inhibition,"PRVABC59, Concentration 49.95 uM, Number of replicates 2.0, Standard deviation 14.266771188329304 %",-9.58%
Cc1cc(Cl)c2c(N)ccc(C)c2n1,inhibition,"PRVABC59, Concentration 49.95 uM, Number of replicates 2.0, Standard deviation 1.4741281735170297 %",80.8%
same,inhibition,"PRVABC59, Concentration 99.9 uM, Number of replicates 2.0, Standard deviation 0.2024559271573544 %",83.6%
O=Cc1ccc(N2CCC(C(=O)NCc3c(F)cc(F)c(F)c3F)CC2)cc1,inhibition,"PRVABC59, Concentration 10.0 uM, Number of replicates 1.0",22.5%
COc1ccc(CN2CCC(c3c[nH]c4cccnc34)CC2)cc1,inhibition,"PRVABC59, Concentration 49.5 uM, Number of replicates 2.0, Standard deviation 0.21004326604655832 %",0.598%
same,inhibition,"PRVABC59, Concentration 99.01 uM, Number of replicates 2.0, Standard deviation 0.8142417098777236 %",6.55%
same,inhibition,"PRVABC59, Concentration 198.0 uM, Number of replicates 2.0, Standard deviation 1.1254172872302635 %",14.8%
O=Cc1ccc(N2CCC(C(=O)N(Cc3cnn(-c4ccccc4)c3)C3CC3)CC2)cc1,inhibition,[1],26.1%
COc1cc(NC(=O)C2CCN(c3ccc(C=O)cc3)CC2)cc(OC)c1,inhibition,[1],28%
O=Cc1ccc(N2CCC(C(=O)Nc3cc(Cl)ccc3Br)CC2)cc1,inhibition,[1],19.5%
O=Cc1ccc(N2CCC(C(=O)Nc3ccc([N+](=O)[O-])cc3Cl)CC2)cc1,inhibition,[1],39.8%
O=Cc1ccc(N2CCC(C(=O)Nc3cc(Cl)cc(Cl)c3O)CC2)cc1,inhibition,[1],92.4%
O=Cc1ccc(N2CCC(C(=O)Nc3cc(Cl)c(O)c(Cl)c3)CC2)cc1,inhibition,[1],98.7%
O=Cc1ccc(N2CCC(C(=O)Nc3ccc(O)cc3[N+](=O)[O-])CC2)cc1,inhibition,[1],38.4%
O=Cc1ccc(N2CCC(C(=O)Nc3cc(Cl)c(F)c(Cl)c3)CC2)cc1,inhibition,[1],20.1%
O=Cc1ccc(N2CCC(C(=O)Nc3ccc(Cl)c(Cl)c3)CC2)cc1,inhibition,[1],22.8%
O=Cc1ccc(N2CCC(C(=O)Nc3c(Cl)cc(Cl)cc3Br)CC2)cc1,inhibition,[1],22.3%
